# In article PMC9911399, “Two distinct binding modes provide the RNA-binding protein RbFox with extraordinary sequence specificity”:
# Substitutions are numbered along the chain they refer to; changes in the protein carry UniProt numbers. Whole data set: some 16,000 sequences, median “ka relative to ugcaugu” near 0.0091, cut for the highest 2% near 0.032. Many of the other results were omitted from the sample, so the highest values are more common in it than they were.
# T1: RBFOX1 RRM (Homo sapiens, UniProt Q9NWB1 109-208)
# T1 sequence: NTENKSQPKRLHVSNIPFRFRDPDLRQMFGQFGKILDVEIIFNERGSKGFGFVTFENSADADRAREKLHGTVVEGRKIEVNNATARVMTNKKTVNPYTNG
# B1: CGCAUAC (DNA:RNA)
# RNA: GGGAGACCGGAAUUCAGAUUGUCCCGCAUACUUAAAUCCCGUCGUAGCCACCA
# DNA 1: CAATCTGAATTCCGGTCTCCC
# DNA 2: TGGTGGCTACGACGGGATT
# B2: AUGCGCC (DNA:RNA)
# RNA: B1 RNA with C25A, G26U, C27G, A28C, U29G, A30C
# DNA 1: CAATCTGAATTCCGGTCTCCC
# DNA 2: TGGTGGCTACGACGGGATT
# B3: AACACCC (DNA:RNA)
# RNA: B1 RNA with C25A, G26A, U29C, A30C
# DNA 1: CAATCTGAATTCCGGTCTCCC
# DNA 2: TGGTGGCTACGACGGGATT
# B4: AAUUUUC (DNA:RNA)
# RNA: B1 RNA with C25A, G26A, C27U, A28U, A30U
# DNA 1: CAATCTGAATTCCGGTCTCCC
# DNA 2: TGGTGGCTACGACGGGATT
# B5: ACAGCCG (DNA:RNA)
# RNA: GGGAGACCGGAAUUCAGAUUGUCCACAGCCGUUAAAUCCCGUCGUAGCCACCA
# DNA 1: CAATCTGAATTCCGGTCTCCC
# DNA 2: TGGTGGCTACGACGGGATT
# B6: UGGGCCC (DNA:RNA)
# RNA: B5 RNA with A25U, C26G, A27G, G31C
# DNA 1: CAATCTGAATTCCGGTCTCCC
# DNA 2: TGGTGGCTACGACGGGATT
# B7: UGGGCCU (DNA:RNA)
# RNA: B5 RNA with A25U, C26G, A27G, G31U
# DNA 1: CAATCTGAATTCCGGTCTCCC
# DNA 2: TGGTGGCTACGACGGGATT
# B8: CUGGGCC (DNA:RNA)
# RNA: B5 RNA with A25C, C26U, A27G, C29G, G31C
# DNA 1: CAATCTGAATTCCGGTCTCCC
# DNA 2: TGGTGGCTACGACGGGATT
# B9: UGGGCCG (DNA:RNA)
# RNA: B5 RNA with A25U, C26G, A27G
# DNA 1: CAATCTGAATTCCGGTCTCCC
# DNA 2: TGGTGGCTACGACGGGATT
# B10: UGGCCGU (DNA:RNA)
# RNA: B5 RNA with A25U, C26G, A27G, G28C, C30G, G31U
# DNA 1: CAATCTGAATTCCGGTCTCCC
# DNA 2: TGGTGGCTACGACGGGATT
# B11: UGGGGCC (DNA:RNA)
# RNA: B5 RNA with A25U, C26G, A27G, C29G, G31C
# DNA 1: CAATCTGAATTCCGGTCTCCC
# DNA 2: TGGTGGCTACGACGGGATT
# B12: GACUUCU (DNA:RNA)
# RNA: B1 RNA with C25G, G26A, A28U, A30C, C31U
# DNA 1: CAATCTGAATTCCGGTCTCCC
# DNA 2: TGGTGGCTACGACGGGATT
# B13: UCCAGUC (DNA:RNA)
# RNA: B1 RNA with C25U, G26C, U29G, A30U
# DNA 1: CAATCTGAATTCCGGTCTCCC
# DNA 2: TGGTGGCTACGACGGGATT
# B14: ACCGGCA (DNA:RNA)
# RNA: B5 RNA with A27C, C29G, G31A
# DNA 1: CAATCTGAATTCCGGTCTCCC
# DNA 2: TGGTGGCTACGACGGGATT
# B15: AUGUCGU (DNA:RNA)
# RNA: B5 RNA with C26U, A27G, G28U, C30G, G31U
# DNA 1: CAATCTGAATTCCGGTCTCCC
# DNA 2: TGGTGGCTACGACGGGATT
# B16: AGGCAUA (DNA:RNA)
# RNA: B5 RNA with C26G, A27G, G28C, C29A, C30U, G31A
# DNA 1: CAATCTGAATTCCGGTCTCCC
# DNA 2: TGGTGGCTACGACGGGATT
# B17: UGGCAUA (DNA:RNA)
# RNA: B1 RNA with C25U, C27G, A28C, U29A, A30U, C31A
# DNA 1: CAATCTGAATTCCGGTCTCCC
# DNA 2: TGGTGGCTACGACGGGATT
# B18: GGCAUGU (DNA:RNA)
# RNA: B1 RNA with C25G, A30G, C31U
# DNA 1: CAATCTGAATTCCGGTCTCCC
# DNA 2: TGGTGGCTACGACGGGATT
# B19: GUCAUGU (DNA:RNA)
# RNA: B1 RNA with C25G, G26U, A30G, C31U
# DNA 1: CAATCTGAATTCCGGTCTCCC
# DNA 2: TGGTGGCTACGACGGGATT
# B20: UGGCAUG (DNA:RNA)
# RNA: B5 RNA with A25U, C26G, A27G, G28C, C29A, C30U
# DNA 1: CAATCTGAATTCCGGTCTCCC
# DNA 2: TGGTGGCTACGACGGGATT
# B21: CGGCAUG (DNA:RNA)
# RNA: B1 RNA with C27G, A28C, U29A, A30U, C31G
# DNA 1: CAATCTGAATTCCGGTCTCCC
# DNA 2: TGGTGGCTACGACGGGATT
# B22: GGCAUUG (DNA:RNA)
# RNA: B1 RNA with C25G, A30U, C31G
# DNA 1: CAATCTGAATTCCGGTCTCCC
# DNA 2: TGGTGGCTACGACGGGATT
# B23: AGGCAUG (DNA:RNA)
# RNA: B5 RNA with C26G, A27G, G28C, C29A, C30U
# DNA 1: CAATCTGAATTCCGGTCTCCC
# DNA 2: TGGTGGCTACGACGGGATT
# B24: AGGCAUC (DNA:RNA)
# RNA: B1 RNA with C25A, C27G, A28C, U29A, A30U
# DNA 1: CAATCTGAATTCCGGTCTCCC
# DNA 2: TGGTGGCTACGACGGGATT
# B25: UGGCAUC (DNA:RNA)
# RNA: B1 RNA with C25U, C27G, A28C, U29A, A30U
# DNA 1: CAATCTGAATTCCGGTCTCCC
# DNA 2: TGGTGGCTACGACGGGATT
# Molecular target: T1, RBFOX1 RRM
# Assay: EMSA; HiTS-Eq, 1 nM pool, 10 min; buffer printed only for the single-RNA assays: 10 mM Tris pH 7.5, 150 mM NaCl, 3.4 mM EDTA, 0.001% NP-40, 30 C
# Conditions: tags: His6 N-terminal (pET28a); label: 5' 32P
# Summary of the method: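 Purified wild-type or mutant RbFox RRM at increasing concentrations was equilibrated with 1 nM of 5′-radiolabelled RNA carrying 7 randomized nucleotides for 10 min in 50 µL. Unbound RNA was separated by 8% native PAGE and sequenced. Relative association constants came from read-count changes of each RNA species compared with the control reaction, normalised to the cognate motif.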
row,Binder,binding signal
1,B1,0.0068 KA relative to UGCAUGU
2,B2,0.0101 KA relative to UGCAUGU
3,B3,0.000265 KA relative to UGCAUGU
4,B4,0.00788 KA relative to UGCAUGU
5,B5,0.00101 KA relative to UGCAUGU
6,B6,0.0266 KA relative to UGCAUGU
7,B7,0.0237 KA relative to UGCAUGU
8,B8,0.0274 KA relative to UGCAUGU
9,B9,0.0335 KA relative to UGCAUGU
10,B10,0.023 KA relative to UGCAUGU
11,B11,0.0345 KA relative to UGCAUGU
12,B12,0.0118 KA relative to UGCAUGU
13,B13,0.00851 KA relative to UGCAUGU
14,B14,0.00809 KA relative to UGCAUGU
15,B15,0.0142 KA relative to UGCAUGU
16,B16,0.00927 KA relative to UGCAUGU
17,B17,0.0137 KA relative to UGCAUGU
18,B18,0.426 KA relative to UGCAUGU
19,B19,0.0129 KA relative to UGCAUGU
20,B20,0.696 KA relative to UGCAUGU
21,B21,0.573 KA relative to UGCAUGU
22,B22,0.0108 KA relative to UGCAUGU
23,B23,0.662 KA relative to UGCAUGU
24,B24,0.0123 KA relative to UGCAUGU
25,B25,0.0211 KA relative to UGCAUGU
